From PubChem BioAssay (NCI)
About 83,000 compounds went through this panel and 20% of them were active in at least one assay; those are over-represented in the sample as a whole.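 Results are percent growth after 48 hours of single-concentration exposure. 100 means growth as in untreated cells, lower positive values show inhibition; negative values down to -100 show cell death.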 Values without a mark were called inactive. Active and inactive are the calls of the source. The calls were made as follows: active = growth percent below 10; inactive = the rest.

Key:
Test in all cases: NCI-60 one-dose screen, 48 h (100 = growth as untreated, 0 = no growth, -100 = all killed)
Conditions in all cases: 10 µM unless noted
HCT-15 colon = tested on: HCT-15 colon
HT29 colon = tested on: HT29 colon
SNB-75 CNS = tested on: SNB-75 CNS
SNB-19 CNS = tested on: SNB-19 CNS
U251 CNS = tested on: U251 CNS
PC-3 prostate = tested on: PC-3 prostate
SK-MEL-5 melanoma = tested on: SK-MEL-5 melanoma
UACC-62 melanoma = tested on: UACC-62 melanoma
LOX IMVI melanoma = tested on: LOX IMVI melanoma
SK-MEL-28 melanoma = tested on: SK-MEL-28 melanoma
SK-MEL-2 melanoma = tested on: SK-MEL-2 melanoma
EKVX NSCLC = tested on: EKVX NSCLC
SN12C renal = tested on: SN12C renal
UO-31 renal = tested on: UO-31 renal
TK-10 renal = tested on: TK-10 renal
ACHN renal = tested on: ACHN renal
CAKI-1 renal = tested on: CAKI-1 renal
A498 renal = tested on: A498 renal
CCRF-CEM leukemia = tested on: CCRF-CEM leukemia
MOLT-4 leukemia = tested on: MOLT-4 leukemia

Structure (SMILES)	growth (HCT-15 colon)	growth (HT29 colon)	growth (SNB-75 CNS)	growth (SNB-19 CNS) [%]	growth (U251 CNS)	growth (PC-3 prostate)	growth (SK-MEL-5 melanoma)	growth (UACC-62 melanoma)	growth (LOX IMVI melanoma)	growth (SK-MEL-28 melanoma)	growth (SK-MEL-2 melanoma)	growth (EKVX NSCLC)	growth (SN12C renal)	growth (UO-31 renal)	growth (TK-10 renal)	growth (ACHN renal)	growth (CAKI-1 renal)	growth (A498 renal)	growth (CCRF-CEM leukemia)	growth (MOLT-4 leukemia)
O=C(N/N=C/c1cccc(O)c1)c1ccccc1Nc1cccc(C(F)(F)F)c1	72.2%	106%	79.7%	88.1	82.4%	81.9%	82.5%	80.7%	66.7%	96.6%	111%	69.9%	93.5%	58%	97.5%	95.4%	36.9%	92.3%	3.83% (active)	–
C[C@]12CCc3nc(Nc4cccc(O)c4)sc3C1=CC[C@@H]1[C@@H]2CC[C@]2(C)/C(=N\NC(N)=S)CC[C@@H]12	-29% (active)	3.21% (active)	1.36% (active)	57.9	11.9%	20.1%	36.7%	73.1%	-73.8% (active)	9.46% (active)	40.8%	65.9%	30.7%	-37.1% (active)	20.1%	-54.1% (active)	36.4%	97.5%	1.64% (active)	5.41% (active)
CC1=CC[C@@H]2CC[C@]3(C)[C@H](CC[C@@H]4[C@@]5(C)CCCNC(C)(C)[C@@H]5CC[C@]43C)[C@H]2[C@@H]1C	-57.8% (active)	-55.2% (active)	76.5%	18.1	-90.8% (active)	27.7%	89.9%	92.4%	-100% (active)	63.7%	94.6%	84.5%	48.3%	55.7%	80.5%	8.91% (active)	30.4%	60.2%	5.21% (active)	-8.43% (active)
CN1CCN(C(=O)[C@]2(C)CC[C@]3(C)CC[C@]4(C)C(=CC(=O)[C@@H]5[C@@]6(C)CCC(=O)NC(C)(C)[C@@H]6CC[C@]54C)[C@@H]3C2)CC1	94.6%	86.9%	73.7%	97.8	86.7%	88.8%	88.8%	97.3%	84.6%	101%	100%	93.9%	90.4%	71.8%	105%	108%	95.8%	102%	93.2%	85.6%
COc1ccc(-c2nn(Cc3ccccc3)c3c2-c2oncc2CC3)cc1OC	93.4%	108%	105%	104	93.1%	86.6%	102%	86.8%	86.2%	105%	125%	67%	85.8%	75%	84.1%	90.9%	81.8%	57.4%	98.3%	67.2%
CN1CCN(C(=O)OCc2nc3c(N4CCOCC4)nc(-c4ccccc4)nc3n2C)CC1	-59.9% (active)	-29.1% (active)	-6.43% (active)	30.3	-54.2% (active)	-62.3% (active)	-96.7% (active)	-95.9% (active)	-91.4% (active)	-95.5% (active)	-59.9% (active)	-76.7% (active)	-86.8% (active)	-100% (active)	-70.1% (active)	-100% (active)	-93.5% (active)	3.05% (active)	-6.94% (active)	-6.95% (active)
COc1ccc(-c2nc(N/N=C/c3cccc(Br)c3)nc(N3CCOCC3)c2C#N)cc1	7.3% (active)	21.5%	-17.7% (active)	93.4	52.4%	47.8%	72%	84.4%	91.3%	-8.47% (active)	80.1%	90.2%	89.4%	43.5%	90.8%	54.6%	59.6%	45.1%	35.6%	46.9%
CCCc1cc2c(cc1Br)OCO2	101%	100%	99.9%	106	100%	85.7%	99.6%	101%	95.2%	105%	98%	94.4%	97.3%	95%	100%	105%	104%	98.6%	96.5%	110%
COc1ccc(C(=O)c2cc3c(N)c(C(=O)Nc4cccc5ccccc45)sc3nc2C)cc1	18.9%	-68.5% (active)	-11.3% (active)	30.4	10.5%	24.5%	-12.3% (active)	31.8%	23.7%	59.3%	37.4%	36%	22.5%	36.3%	60.5%	30.5%	20.9%	-7.9% (active)	8.02% (active)	13.8%
CN1CCN(c2ccc(NC3=C(Cl)C(=O)c4ncccc4C3=O)cc2C#N)CC1	48.2%	103%	81.1%	96.8	56.1%	60.6%	97.5%	83.4%	-61.6% (active)	-50.9% (active)	78.8%	36.4%	25.5%	-34.9% (active)	85.4%	-96.1% (active)	0.744% (active)	79.7%	-19.9% (active)	-10.8% (active)
CC1(C)CN(Cc2ccccc2)CCN1Cc1ccccc1	104%	96.2%	121%	98.1	92.3%	95.4%	97.8%	97.9%	98.6%	111%	103%	106%	96.1%	93.6%	96.3%	109%	102%	85.8%	90.9%	100%
O=C(O)C(/C=C/c1ccco1)=N\Nc1nc(-c2ccc(Cl)cc2)cs1	36.3%	86.4%	57.4%	42.5	30.7%	54.3%	62.1%	57.1%	46.7%	70.4%	11.5%	67.1%	86.8%	38.8%	77.6%	69%	63.9%	65.2%	24%	40.9%
COc1ccc(-c2nc(N/N=C/c3ccco3)nc(N3CCOCC3)c2C#N)cc1	88.3%	91%	15.6%	88.9	91.8%	59.5%	80.4%	75.6%	88.3%	80.8%	91.4%	82.3%	80.2%	28.7%	89.8%	78.3%	59%	6.67% (active)	74.2%	62.2%
CCN(CC)CCCC(C)Nc1c2c(nc3ccc(OC)cc13)CCCC2 (centres undefined)	100%	79.4%	72.8%	100	105%	98.6%	105%	103%	87.5%	101%	128%	91.2%	84.4%	76.6%	111%	96.4%	93.7%	73.5%	95.5%	94.7%
CC1(C)[C@H](O)CC[C@]2(C)[C@@H]1CC[C@@]13C[C@@H](CC[C@H]12)[C@@](O)(CO)C3	105%	112%	102%	99.7	108%	111%	101%	105%	103%	108%	106%	104%	103%	93.6%	108%	106%	97.8%	96.9%	106%	108%
